Measured values: PubChem BioAssay AID504710 (Sanford-Burnham Center for Chemical Genomics, 2011)
Unmarked numbers belong to inactive results. The source made the active and inactive calls.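 Rule for the calls: active = inhibition reaching about 16% in any single replicate (limit read from the data); inactive = the rest.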

molecular target: Hexokinase HKDC1 (Homo sapiens) (UniProt Q2TB90); assay: HKDC1 hexokinase inhibitors, confirmation, biochemical, single concentration (AID 504710); settings: recombinant HKDC1, G6PDH/diaphorase/resazurin fluorescence; at 20 µM; hits give high values
Sequence (Q2TB90 whole entry, looked up): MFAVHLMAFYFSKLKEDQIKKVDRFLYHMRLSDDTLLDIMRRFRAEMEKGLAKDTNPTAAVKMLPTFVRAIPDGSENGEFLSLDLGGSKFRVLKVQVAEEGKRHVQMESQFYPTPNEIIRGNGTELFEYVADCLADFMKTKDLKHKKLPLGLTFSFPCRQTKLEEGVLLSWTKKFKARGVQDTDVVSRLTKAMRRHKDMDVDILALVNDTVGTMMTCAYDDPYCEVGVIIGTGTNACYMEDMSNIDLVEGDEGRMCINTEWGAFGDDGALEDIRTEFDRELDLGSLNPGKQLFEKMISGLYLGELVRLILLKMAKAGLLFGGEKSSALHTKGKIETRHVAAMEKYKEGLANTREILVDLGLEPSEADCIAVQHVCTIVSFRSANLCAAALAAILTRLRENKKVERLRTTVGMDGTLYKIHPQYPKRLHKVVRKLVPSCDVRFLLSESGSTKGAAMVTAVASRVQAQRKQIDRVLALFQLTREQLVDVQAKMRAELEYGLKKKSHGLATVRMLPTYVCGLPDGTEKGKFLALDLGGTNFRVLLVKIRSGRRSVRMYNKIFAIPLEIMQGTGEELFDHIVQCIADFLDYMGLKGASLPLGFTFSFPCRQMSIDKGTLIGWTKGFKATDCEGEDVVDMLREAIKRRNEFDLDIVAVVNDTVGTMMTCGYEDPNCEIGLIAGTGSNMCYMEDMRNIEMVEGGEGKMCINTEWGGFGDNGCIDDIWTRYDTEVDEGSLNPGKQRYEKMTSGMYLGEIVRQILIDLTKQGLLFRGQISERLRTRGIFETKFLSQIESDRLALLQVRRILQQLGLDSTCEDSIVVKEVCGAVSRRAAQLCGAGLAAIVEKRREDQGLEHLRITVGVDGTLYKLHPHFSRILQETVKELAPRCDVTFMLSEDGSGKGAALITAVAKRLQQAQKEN

SMILES | inhibition
O=C(O)c1ccc(NC2=C(Cl)C(=O)c3ccccc3C2=O)cc1 | -94.3%
CC(C)(C)c1nnc(N/N=C/c2cc(Br)ccc2O)n(N)c1=O | -48.8%
Cc1ccc(C(=O)c2c(C)oc3c2C(=O)C(=O)c2ccccc2-3)cc1 | 46.2% (active)
CCc1ccc2c(c1)C(NC(C)=O)C(=O)N2CCN1CCOCC1 (stereo unspecified) | 57.2% (active)
Cc1ccc(N=Nc2ccc(O)c3ncccc23)cc1C | -40.4%
COP(=O)(OC)c1ccc(NCc2cc(O)ccc2O)cc1 | 53.1% (active)
CC(=O)N(C1=C(Cl)C(=O)c2ccccc2C1=O)c1ccc(C(=O)O)cc1 | 64.4% (active)
COC(=O)c1c(NC(C)=O)sc(Cc2ccccc2)c1C | -37.8%
COc1ccc(C2=NNC(=Nc3cc(S(=O)(=O)N(C)C)ccc3C)SC2)c(OC)c1 | -120%
COc1ccc(-c2nc3c(c(=O)n(C)c(=O)n3C)n2CC2CC(c3ccccc3)=NO2)cc1OC (stereo unspecified) | -32.8%
CCOC(=O)c1c(C)[nH]c(C2=NNC(=Nc3ccc(OCC)cc3)SC2)c1C | -122%
COC(=O)c1ccccc1NC1=C/C(=N\S(=O)(=O)c2ccc(C(=O)O)cc2)c2ccccc2C1=O | 86% (active)
O=C(O)COc1ccc(/C=N/NC(=O)c2ccc(-c3csc(Nc4ccc(Cl)cc4)n3)cc2)cc1 | 24.2% (active)
CCOc1ccccc1Nc1nnc(SCc2nnc(-c3cc(OC)c(OC)c(OC)c3)o2)s1 | 44.7% (active)
O=[N+]([O-])c1ccc(NN=Cc2ccc(O)cc2O)nc1 | 50.8% (active)
CC(=NNC(=S)N1CCCCC1)c1cccc(C)n1 | -39.6%
CCCc1nc2oc3c(OC)ncnc3c2c2c1COC(C)(C)C2 | 42.4% (active)
O=C1C(C2=C(O)c3ccccc3C2=O)=Nc2ccccc21 | -162%
COC1(NS(=O)(=O)c2ccc(Br)cc2)C(C)=CC(=O)C=C1C | 26.3% (active)
Cc1onc(-c2ccccc2)c1C(=O)NNC(=S)NC(=O)c1ccc(Br)cc1 | -56.7%
NC1=CC(=O)C(=O)c2ccccc21 | 48.7% (active)
